Measurements taken from ChEMBL document CHEMBL1961873, “Compounds: GSK PKIS; Assays: Nanosyn kinase panel” (2012).

How the values were obtained:
[1] = target: Dual specificity protein kinase CLK3 (Homo sapiens) (UniProt P49761); conditions: at 1 µM;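 note: each value is the mean inhibition of CLK3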
[2] = target: Dual specificity tyrosine-phosphorylation-regulated kinase 1A (Homo sapiens) (UniProt Q13627); conditions: at 0.1 µM
[3] = target: Dual specificity tyrosine-phosphorylation-regulated kinase 1A (Homo sapiens) (UniProt Q13627); conditions: at 1 µM
[4] = target: Dual specificity tyrosine-phosphorylation-regulated kinase 1B (Homo sapiens) (UniProt Q9Y463); conditions: at 0.1 µM
[5] = target: Dual specificity tyrosine-phosphorylation-regulated kinase 1B (Homo sapiens) (UniProt Q9Y463); conditions: at 1 µM
[6] = target: T1, Dual specificity tyrosine-phosphorylation-regulated kinase 2 (Homo sapiens) (UniProt Q92630); conditions: at 0.1 µM
T1 sequence (whole entry): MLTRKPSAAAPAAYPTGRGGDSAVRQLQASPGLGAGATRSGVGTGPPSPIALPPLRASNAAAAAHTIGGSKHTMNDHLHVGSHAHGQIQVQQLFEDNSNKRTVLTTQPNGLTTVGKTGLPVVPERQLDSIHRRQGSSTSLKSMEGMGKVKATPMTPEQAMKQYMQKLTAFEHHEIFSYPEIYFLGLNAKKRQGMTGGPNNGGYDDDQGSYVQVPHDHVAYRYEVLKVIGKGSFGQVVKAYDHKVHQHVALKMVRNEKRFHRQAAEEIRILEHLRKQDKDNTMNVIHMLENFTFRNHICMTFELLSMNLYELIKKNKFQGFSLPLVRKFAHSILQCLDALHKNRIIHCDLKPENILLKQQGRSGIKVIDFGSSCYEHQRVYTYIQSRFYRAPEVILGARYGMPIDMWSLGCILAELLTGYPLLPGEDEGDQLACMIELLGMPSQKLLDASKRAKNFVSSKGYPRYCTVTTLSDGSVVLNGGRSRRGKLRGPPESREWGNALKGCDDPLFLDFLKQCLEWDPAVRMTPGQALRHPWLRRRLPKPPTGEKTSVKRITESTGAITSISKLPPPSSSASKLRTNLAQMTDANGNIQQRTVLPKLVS

[7] = target: T1, Dual specificity tyrosine-phosphorylation-regulated kinase 2 (Homo sapiens); conditions: at 1 µM
[8] = target: Glycogen synthase kinase-3 alpha (Homo sapiens) (UniProt P49840); conditions: at 0.1 µM
[9] = target: Glycogen synthase kinase-3 alpha (Homo sapiens) (UniProt P49840); conditions: at 1 µM
[10] = target: Glycogen synthase kinase-3 beta (Homo sapiens) (UniProt P49841); conditions: at 0.1 µM
[11] = target: Glycogen synthase kinase-3 beta (Homo sapiens) (UniProt P49841); conditions: at 1 µM
[12] = target: Homeodomain-interacting protein kinase 1 (Homo sapiens) (UniProt Q86Z02); conditions: at 0.1 µM
[13] = target: Homeodomain-interacting protein kinase 1 (Homo sapiens) (UniProt Q86Z02); conditions: at 1 µM
[14] = target: T2, Homeodomain-interacting protein kinase 4 (Homo sapiens) (UniProt Q8NE63); conditions: at 0.1 µM
T2 sequence (whole entry): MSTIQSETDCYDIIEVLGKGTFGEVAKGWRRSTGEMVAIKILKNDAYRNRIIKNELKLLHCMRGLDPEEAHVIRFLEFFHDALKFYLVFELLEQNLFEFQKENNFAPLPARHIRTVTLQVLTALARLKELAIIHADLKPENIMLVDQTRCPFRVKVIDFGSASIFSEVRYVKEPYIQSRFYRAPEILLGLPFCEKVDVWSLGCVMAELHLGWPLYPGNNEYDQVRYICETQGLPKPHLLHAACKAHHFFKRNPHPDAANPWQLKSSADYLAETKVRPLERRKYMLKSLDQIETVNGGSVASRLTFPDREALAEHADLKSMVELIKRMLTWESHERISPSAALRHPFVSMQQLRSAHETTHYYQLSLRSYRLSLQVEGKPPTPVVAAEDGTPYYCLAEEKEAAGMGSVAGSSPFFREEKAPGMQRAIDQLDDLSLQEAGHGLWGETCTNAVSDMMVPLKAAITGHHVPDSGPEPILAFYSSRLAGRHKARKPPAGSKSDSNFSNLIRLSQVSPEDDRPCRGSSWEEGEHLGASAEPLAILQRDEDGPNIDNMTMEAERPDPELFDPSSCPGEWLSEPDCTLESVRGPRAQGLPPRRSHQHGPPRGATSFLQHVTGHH

[15] = target: T2, Homeodomain-interacting protein kinase 4 (Homo sapiens); conditions: at 1 µM
[16] = target: Mitogen-activated protein kinase 9 (Homo sapiens) (UniProt P45984); conditions: at 0.1 µM
[17] = target: Mitogen-activated protein kinase 9 (Homo sapiens) (UniProt P45984); conditions: at 1 µM
[18] = target: Mitogen-activated protein kinase 1 (Homo sapiens) (UniProt P28482); conditions: at 0.1 µM
[19] = target: Mitogen-activated protein kinase 1 (Homo sapiens) (UniProt P28482); conditions: at 1 µM
[20] = target: Mitogen-activated protein kinase 3 (Homo sapiens) (UniProt P27361); conditions: at 0.1 µM;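 note: each value is a mean inhibition figure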
Sequence of Mitogen-activated protein kinase 3 (Homo sapiens) (P27361 whole entry): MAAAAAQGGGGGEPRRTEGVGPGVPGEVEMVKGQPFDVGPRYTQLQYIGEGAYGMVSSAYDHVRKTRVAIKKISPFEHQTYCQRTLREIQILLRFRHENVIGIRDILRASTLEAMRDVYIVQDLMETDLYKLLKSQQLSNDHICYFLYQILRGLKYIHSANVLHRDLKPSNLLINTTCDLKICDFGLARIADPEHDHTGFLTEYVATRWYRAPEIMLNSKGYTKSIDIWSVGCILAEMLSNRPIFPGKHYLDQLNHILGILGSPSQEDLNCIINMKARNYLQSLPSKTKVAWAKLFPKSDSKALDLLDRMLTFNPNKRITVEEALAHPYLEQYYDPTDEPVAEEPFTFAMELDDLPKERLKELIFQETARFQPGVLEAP

Sequence of Mitogen-activated protein kinase 9 (Homo sapiens) (P45984 whole entry, looked up): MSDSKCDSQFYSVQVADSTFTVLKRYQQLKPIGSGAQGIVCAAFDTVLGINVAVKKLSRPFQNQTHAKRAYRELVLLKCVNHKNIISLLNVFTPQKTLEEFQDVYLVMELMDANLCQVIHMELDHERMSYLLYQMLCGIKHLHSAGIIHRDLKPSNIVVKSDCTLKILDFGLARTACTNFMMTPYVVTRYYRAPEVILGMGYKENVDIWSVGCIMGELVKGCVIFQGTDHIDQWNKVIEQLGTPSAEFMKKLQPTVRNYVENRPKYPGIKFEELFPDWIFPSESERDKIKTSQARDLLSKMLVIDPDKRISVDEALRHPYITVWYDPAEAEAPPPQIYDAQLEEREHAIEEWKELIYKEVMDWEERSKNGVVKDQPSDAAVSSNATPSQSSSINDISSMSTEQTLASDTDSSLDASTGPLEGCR
Sequence of Dual specificity tyrosine-phosphorylation-regulated kinase 1B (Homo sapiens) (Q9Y463 whole entry, looked up): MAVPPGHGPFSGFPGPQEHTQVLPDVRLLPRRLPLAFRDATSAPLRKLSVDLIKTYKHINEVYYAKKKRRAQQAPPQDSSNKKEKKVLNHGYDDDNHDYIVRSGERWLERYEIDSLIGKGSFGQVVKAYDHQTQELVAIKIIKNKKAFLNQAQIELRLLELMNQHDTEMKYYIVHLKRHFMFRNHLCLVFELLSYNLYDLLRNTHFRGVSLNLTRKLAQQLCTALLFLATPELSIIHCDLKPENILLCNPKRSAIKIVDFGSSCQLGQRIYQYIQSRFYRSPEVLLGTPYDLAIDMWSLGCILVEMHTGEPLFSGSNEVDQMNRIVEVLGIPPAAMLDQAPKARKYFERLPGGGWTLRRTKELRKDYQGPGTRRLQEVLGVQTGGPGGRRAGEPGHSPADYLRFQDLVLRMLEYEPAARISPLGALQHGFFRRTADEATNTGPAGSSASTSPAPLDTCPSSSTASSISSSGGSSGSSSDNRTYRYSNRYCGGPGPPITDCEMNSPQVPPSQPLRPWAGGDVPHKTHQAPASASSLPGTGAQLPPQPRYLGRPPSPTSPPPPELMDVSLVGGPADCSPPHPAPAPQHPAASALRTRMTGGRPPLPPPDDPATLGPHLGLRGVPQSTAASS
Sequence of Homeodomain-interacting protein kinase 1 (Homo sapiens) (Q86Z02 whole entry, looked up): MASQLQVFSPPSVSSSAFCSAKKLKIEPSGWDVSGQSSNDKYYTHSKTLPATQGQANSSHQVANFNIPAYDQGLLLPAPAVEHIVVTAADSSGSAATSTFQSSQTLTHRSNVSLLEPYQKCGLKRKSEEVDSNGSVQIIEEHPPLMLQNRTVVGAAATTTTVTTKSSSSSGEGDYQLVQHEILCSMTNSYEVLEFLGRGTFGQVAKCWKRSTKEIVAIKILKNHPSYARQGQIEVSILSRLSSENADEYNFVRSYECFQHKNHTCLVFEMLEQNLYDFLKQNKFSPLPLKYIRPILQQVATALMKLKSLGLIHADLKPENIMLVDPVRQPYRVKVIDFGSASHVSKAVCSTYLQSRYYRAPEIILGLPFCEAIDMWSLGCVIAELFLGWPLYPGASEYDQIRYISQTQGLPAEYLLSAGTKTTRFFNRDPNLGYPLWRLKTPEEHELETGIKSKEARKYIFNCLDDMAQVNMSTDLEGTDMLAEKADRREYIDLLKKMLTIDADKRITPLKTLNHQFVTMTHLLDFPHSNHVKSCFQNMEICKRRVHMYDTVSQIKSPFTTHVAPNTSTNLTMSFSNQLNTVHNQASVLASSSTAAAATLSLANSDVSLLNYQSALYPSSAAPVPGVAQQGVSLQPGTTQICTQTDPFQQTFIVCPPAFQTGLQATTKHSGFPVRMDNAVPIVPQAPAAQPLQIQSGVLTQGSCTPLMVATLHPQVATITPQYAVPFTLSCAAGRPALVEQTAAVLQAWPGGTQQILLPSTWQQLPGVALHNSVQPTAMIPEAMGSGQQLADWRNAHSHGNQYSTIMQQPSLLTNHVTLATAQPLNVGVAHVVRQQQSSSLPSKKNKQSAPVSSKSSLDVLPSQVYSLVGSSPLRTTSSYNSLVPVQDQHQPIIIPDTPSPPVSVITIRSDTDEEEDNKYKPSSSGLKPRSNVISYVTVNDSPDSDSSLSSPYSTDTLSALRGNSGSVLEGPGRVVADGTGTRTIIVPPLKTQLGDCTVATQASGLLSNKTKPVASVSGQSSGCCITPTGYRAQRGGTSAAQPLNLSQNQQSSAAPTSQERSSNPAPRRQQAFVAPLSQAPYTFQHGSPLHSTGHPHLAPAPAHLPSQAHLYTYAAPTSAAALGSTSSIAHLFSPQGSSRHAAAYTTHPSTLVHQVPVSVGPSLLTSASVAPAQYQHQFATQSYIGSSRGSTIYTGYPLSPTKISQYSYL
Sequence of Mitogen-activated protein kinase 1 (Homo sapiens) (P28482 whole entry): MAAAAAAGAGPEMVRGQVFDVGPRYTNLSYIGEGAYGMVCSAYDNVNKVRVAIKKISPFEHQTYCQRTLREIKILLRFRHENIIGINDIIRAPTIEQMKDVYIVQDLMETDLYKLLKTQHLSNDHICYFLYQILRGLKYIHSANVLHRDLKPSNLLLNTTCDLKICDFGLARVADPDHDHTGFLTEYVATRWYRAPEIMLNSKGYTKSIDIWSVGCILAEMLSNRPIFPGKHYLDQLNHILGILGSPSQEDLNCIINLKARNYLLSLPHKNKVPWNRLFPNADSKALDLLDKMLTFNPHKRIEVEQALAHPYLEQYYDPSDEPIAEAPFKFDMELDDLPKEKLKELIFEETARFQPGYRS
Sequence of Dual specificity protein kinase CLK3 (Homo sapiens) (P49761 whole entry, looked up): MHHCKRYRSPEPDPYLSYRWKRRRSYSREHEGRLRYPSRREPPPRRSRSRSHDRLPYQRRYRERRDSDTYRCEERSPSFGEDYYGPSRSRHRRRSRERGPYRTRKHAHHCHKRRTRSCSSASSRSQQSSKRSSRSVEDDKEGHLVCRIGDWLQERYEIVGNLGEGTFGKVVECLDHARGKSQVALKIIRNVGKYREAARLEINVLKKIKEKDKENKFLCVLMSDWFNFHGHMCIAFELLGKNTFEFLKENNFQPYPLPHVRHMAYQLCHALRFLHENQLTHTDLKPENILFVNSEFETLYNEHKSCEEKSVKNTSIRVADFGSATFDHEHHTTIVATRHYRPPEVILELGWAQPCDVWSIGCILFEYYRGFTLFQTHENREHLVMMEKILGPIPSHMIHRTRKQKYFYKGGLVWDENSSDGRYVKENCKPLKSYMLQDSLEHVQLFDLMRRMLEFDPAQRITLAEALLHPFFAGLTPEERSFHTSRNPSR
Sequence of Glycogen synthase kinase-3 beta (Homo sapiens) (P49841 whole entry, looked up): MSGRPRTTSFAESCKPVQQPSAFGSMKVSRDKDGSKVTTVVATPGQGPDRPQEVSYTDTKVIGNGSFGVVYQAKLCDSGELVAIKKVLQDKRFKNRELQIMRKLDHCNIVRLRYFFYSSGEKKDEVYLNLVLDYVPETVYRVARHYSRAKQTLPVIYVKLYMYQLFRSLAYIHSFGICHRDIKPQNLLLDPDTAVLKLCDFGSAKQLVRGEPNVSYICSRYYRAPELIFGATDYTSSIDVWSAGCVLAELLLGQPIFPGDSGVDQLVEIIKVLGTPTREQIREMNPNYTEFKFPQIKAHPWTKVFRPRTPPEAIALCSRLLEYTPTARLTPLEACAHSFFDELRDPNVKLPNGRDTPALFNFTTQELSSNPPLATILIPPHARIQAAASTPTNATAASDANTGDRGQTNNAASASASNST
Sequence of Glycogen synthase kinase-3 alpha (Homo sapiens) (P49840 2-483 limits assumed): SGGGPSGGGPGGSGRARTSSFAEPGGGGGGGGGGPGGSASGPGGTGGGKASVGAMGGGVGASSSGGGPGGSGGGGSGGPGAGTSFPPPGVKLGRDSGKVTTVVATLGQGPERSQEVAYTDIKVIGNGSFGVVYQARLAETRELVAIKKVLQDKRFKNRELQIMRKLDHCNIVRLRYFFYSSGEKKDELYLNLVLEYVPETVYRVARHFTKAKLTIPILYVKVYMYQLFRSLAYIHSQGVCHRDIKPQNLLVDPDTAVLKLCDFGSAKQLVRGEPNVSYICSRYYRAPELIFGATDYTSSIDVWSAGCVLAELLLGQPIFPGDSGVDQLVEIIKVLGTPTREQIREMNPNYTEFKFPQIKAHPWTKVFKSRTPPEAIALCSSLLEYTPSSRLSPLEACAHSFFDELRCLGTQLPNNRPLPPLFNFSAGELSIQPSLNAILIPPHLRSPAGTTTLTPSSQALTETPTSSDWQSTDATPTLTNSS

SMILES	inhibition [1]	inhibition [2]	inhibition [3]	inhibition [4]	inhibition [5]	inhibition [6]	inhibition [7]	inhibition [8]	inhibition [9]	inhibition [10]	inhibition [11]	inhibition [12]	inhibition [13]	inhibition [14]	inhibition [15]	inhibition [16]	inhibition [17]	inhibition [18]	inhibition [19]	inhibition [20]
Fc1ccc(-c2nc3n(c2-c2ccncc2)CCS3)cc1	-2.32%	0.54%	0.87%	-3.06%	-3.89%	2.91%	2.31%	-0.87%	3.8%	-1.43%	7.8%	-4.87%	-3.92%	0.39%	1.1%	7.66%	25.9%	3.06%	5.59%	2.96%
COc1cc(Nc2ncc3c(C)nc(-c4cccc(Oc5ccccc5)c4)n3n2)cc(OC)c1OC	2.37%	0.25%	5.84%	0.92%	2.74%	2.11%	1.95%	0.37%	0.14%	-0.59%	0.75%	0.25%	10.8%	2.78%	7.44%	2.43%	4.03%	2.11%	8.58%	4.14%
CCN(CC)Cc1ccc(Nc2nccc(-c3cnn4ncccc34)n2)cc1	5.2%	40%	88%	43.6%	69.2%	5.06%	25.7%	24.4%	65.8%	18%	62.3%	50.6%	71.9%	18.1%	59%	6.18%	30.9%	6.89%	15.8%	
O=C1Nc2ccc(I)cc2C1=Cc1cc(Br)c(O)c(Br)c1	-0.23%	1.95%	4.99%	-0.26%	3.56%	4.72%	8.06%	0.99%	5.19%	0.29%	5.98%	-1.21%	6.66%	-0.29%	6.76%	5.13%	7.68%	2.02%	4.96%	3.73%
CN1CCN(CCCNc2nc3ccc(Oc4ccc(NC(=O)Nc5cc(C(F)(F)F)ccc5F)cc4)cc3[nH]2)CC1	-3.62%	-4.06%	-2.54%	-2.52%	-2.58%	0.8%	-0.19%	-2.85%	0.59%	-2.95%	-1.5%	-6.94%	-3.43%	6.45%	40.6%	3.11%	8.71%	1.47%	0.12%	1.55%
COc1cc2ncn(-c3cc(OCc4ccccc4C(F)(F)F)c(C(C)=O)s3)c2cc1OC	1.08%	1.88%	2.83%	-0.72%	0.32%	1.35%	1.43%	1.6%	3.73%	1.43%	2.85%	-0.68%	4.77%	3.23%	7.24%	0.67%	0.69%	5.64%	5.81%	3.61%
c1ccc(Oc2ccc(Nc3ncc(-c4ccccc4)o3)cc2)cc1	1.59%	2.14%	5.29%	1.51%	2.84%	0.4%	0.21%	2%	5.53%	1.83%	7.42%	1.51%	3.29%	-0.61%	1.2%	0.54%	2.94%	-1.99%	6.11%	1.01%
CN(C)CCOc1ccc(-c2cc(-c3ccc4c(c3)CCC4=NO)c(-c3ccncc3)o2)cc1	1.91%	-1.28%	0.21%	-1.57%	-1.47%	-1.36%	-2.61%	-0.52%	-0.36%	-0.79%	0.28%	-5.92%	2.06%	0.15%	2.98%	-1.3%	3.02%	-0.58%	0.91%	-1.4%
Cc1ccc(C(=O)NC(C)C)cc1-c1ccc(C(=O)NCC2CC2)cc1	0.67%	1.18%	2.28%	3.39%	3.96%	-2.49%	-3.21%	1.52%	3.31%	1.46%	3.01%	-2.55%	1.88%	0.31%	3.79%	-1.51%	-0.22%	-3.93%	-4.45%	-2.87%
CCS(=O)(=O)c1ccc(OC)c(Nc2ncc(-c3cccc(-c4ccccc4F)c3)o2)c1	13.9%	3.84%	26%	3.9%	18.5%	1.46%	10.3%	2.37%	9.24%	1.65%	7.6%	1.49%	6.56%	3.89%	17.3%	0.09%	6.86%	-1.77%	-3.35%	-2.17%
CCc1nccc2c1nc(-c1nonc1N)n2CC	2.23%	2.9%	7.05%	2.47%	6.3%	-0.4%	3.18%	0.44%	7.97%	2.74%	8.38%	-0.74%	6.91%	0.62%	9.48%	3.7%	3.34%	-1.66%	0.54%	1.33%
C/C(Nc1ccc(S(N)(=O)=O)cc1)=C1/C(=O)Nc2ccccc21	1.28%	3.02%	11.5%	2.13%	12.7%	-1.67%	3.79%	1.25%	7.04%	1.17%	9.04%	-1.51%	-1.35%	0.16%	2.56%	-3.47%	3.67%	3.1%	-2.06%	2.55%
CCc1cccc(CC)c1/C=C/c1cncc(C(=O)NC)c1	1.66%	1.88%	5.03%	1.08%	3.49%	2.13%	2.5%	2.14%	6.98%	2.21%	7.96%	1.64%	7.03%	1.04%	4.82%	4.45%	7.37%	1.29%	1%	2.05%
COc1cccc(-n2cnc3c(N/N=C/c4ccncc4)ncnc32)c1	-2.92%	-3.39%	2.17%	-3.26%	-0.65%	0.79%	2.96%	3.64%	34.7%	3.02%	32.4%	-2.33%	-0.32%	-0.66%	3.74%	-1.67%	-0.57%	-1.43%	-0.07%	0.83%
